PubChem BioAssay (NCI)
This is part of a sample that, as a whole, favours compounds with a hit. Of some 83,000 tested, about 20% had one in any assay.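 Results are percent growth after 48 hours of single-concentration exposure. 100 means growth as in untreated cells, lower positive values show inhibition; negative values down to -100 show cell death.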 A number with no mark means an inactive call. Calls of active or inactive are those of the source. Rule for the calls: active = growth percent below 10; inactive = the rest.

Legend:
Assay in all cases: NCI-60 one-dose screen, 48 h (100 = growth as untreated, 0 = no growth, -100 = all killed)
Conditions in all cases: 10 µM unless noted
HCT-15 colon = tested on: HCT-15 colon
HT29 colon = tested on: HT29 colon
SNB-75 CNS = tested on: SNB-75 CNS
SNB-19 CNS = tested on: SNB-19 CNS
U251 CNS = tested on: U251 CNS
PC-3 prostate = tested on: PC-3 prostate
SK-MEL-5 melanoma = tested on: SK-MEL-5 melanoma
UACC-62 melanoma = tested on: UACC-62 melanoma
SK-MEL-28 melanoma = tested on: SK-MEL-28 melanoma
SK-MEL-2 melanoma = tested on: SK-MEL-2 melanoma
EKVX NSCLC = tested on: EKVX NSCLC
SN12C renal = tested on: SN12C renal
UO-31 renal = tested on: UO-31 renal
TK-10 renal = tested on: TK-10 renal
ACHN renal = tested on: ACHN renal
CAKI-1 renal = tested on: CAKI-1 renal
A498 renal = tested on: A498 renal
CCRF-CEM leukemia = tested on: CCRF-CEM leukemia
MOLT-4 leukemia = tested on: MOLT-4 leukemia

Row | SMILES | growth (HCT-15 colon) | growth (HT29 colon) | growth (SNB-75 CNS) | growth (SNB-19 CNS) | growth (U251 CNS) | growth (PC-3 prostate) | growth (SK-MEL-5 melanoma) | growth (UACC-62 melanoma) | growth (SK-MEL-28 melanoma) | growth (SK-MEL-2 melanoma) | growth (EKVX NSCLC) | growth (SN12C renal) | growth (UO-31 renal) | growth (TK-10 renal) | growth (ACHN renal) | growth (CAKI-1 renal) | growth (A498 renal) | growth (CCRF-CEM leukemia) | growth (MOLT-4 leukemia)
1 | O=C1c2cccc3cccc(c23)C(=O)N1CC#Cc1ccc2c3c(cccc13)C(=O)N(CCN1CCNCC1)C2=O | 61.7% | 23.5% | 99.6% | 86.2% | 56.4% | 85.5% | 103% | 105% | 13.5% | 113% | 104% | 97.2% | 97.7% | 141% | 74.4% | 82.4% | 112% | 7.71% (active) | 6.74% (active)
2 | CCOc1ccc(NC(=O)c2ccoc2COc2ccccc2)cc1 | 101% | 107% | 107% | 95.3% | 99.4% | 95.7% | 99.1% | 79.8% | 101% | 106% | 96.1% | 99.1% | 79.8% | 101% | 106% | 95.7% | 108% | 95% | 97%
3 | C(=C\c1c[nH]c2ccccc12)/c1ccc2ccccc2n1 | 53.9% | 33.4% | 81.1% | 84.4% | 59.7% | 59.3% | 96% | 86.8% | 107% | 86.5% | 70.8% | 51.4% |  | 114% | 89.9% | 60.7% | 120% | 14.9% | 12.4%
4 | Cc1ccc2[nH]cc(-c3nc(-c4cn(C)c5ncccc45)cs3)c2c1 | 83% | 74.6% | 85% | 109% | 94.8% | 57% | 76.9% | 79.3% | 90.6% | 89.4% | 59.5% | 87.8% |  | 95% | 79.6% | 77.9% | 72.2% | 58.5% | 53.3%
5 | COc1cc2nc(Cl)nc(Nc3cccc(C(=O)/C=C/c4ccc(Br)cc4)c3)c2cc1OC | 43.6% | 68.4% | 76.6% | 86.1% | 80% | 65.5% | 91.6% | 81.5% | 92.7% | 92.4% | 81.3% | 80.8% | 60.8% | 172% | 78.3% | 72.8% |  | 31.3% | 37.1%
6 | COCCNC1=C(Cl)C(=O)c2ccccc2C1=O | 90.3% | 101% | 74.5% | 102% | 91.3% | 117% | -6.75% (active) | 90.9% | 109% | 103% | 108% | 95.2% |  | 138% | 104% | 116% | 81.3% | 99.7% | 108%
7 | CCCCCC1CCCCN1C(=O)OCC (centres undefined) | 96% | 101% | 88.4% | 105% | 96.7% | 91.9% | 116% | 105% | 106% | 94.9% | 124% | 102% |  | 100% | 98.8% | 99.4% | 91.4% | 96.6% | 79.9%
8 | C#CCN=C[C@]12CC[C@@H](C(=C)C)[C@@H]1[C@H]1CC[C@@H]3[C@@]4(C)CCC(=O)C(C)(C)[C@@H]4CC[C@@]3(C)[C@]1(C)CC2 | 53.2% | 55.7% | 120% | 79% | 62.1% | 24.5% | 25.3% | 37.7% | 81.6% | 91.7% | 68.3% | 55.1% |  | 104% | 75.7% | 45% | 91.9% | 61.3% | 42.6%
9 | CC(=O)N1N=C(c2ccc(C)cc2)CC1c1ccc(Oc2ccc(Br)cc2)cc1 (centres undefined) | 80.4% | 79% | 73.7% | 84.9% | 75.3% | 87% | 91.7% | 64.4% | 105% | 106% | 83.1% | 78.5% | 39.2% | 71.1% | 99.5% | 74.6% |  | 93.2% | 71.3%
10 | C=C(C)[C@@H]1CC[C@]2(C(=O)OC)CC[C@]3(C)[C@H](CC[C@@H]4[C@@](C)(CC/C(N)=N/O)[C@H](C(=C)C)CC[C@]43C)[C@@H]12 | 102% | 99.1% | 95.4% | 95.9% | 97.7% | 86.1% | 94.2% | 99.6% | 101% | 97.9% | 97% | 97.2% |  | 105% | 101% | 77.7% | 95.1% | 107% | 92.4%
11 | c1csc(-c2nc(-c3cc4ccccc4c(N4CCOCC4)n3)cs2)c1 | 90.4% | 97.1% | 81.5% | 87.1% | 82.2% | 93.4% | 54.5% | 28.9% | 55.2% | 47.4% | 87.9% | 92.4% | 71.3% | 123% | 85.2% | 84.5% |  | 107% | 92.1%
12 | Cn1cc(-c2nc(-c3cn(C)c4ncccc34)cs2)c2cc(F)ccc21 | 21.3% | 8.87% (active) | 29.1% | 46.4% | 31.8% | 47.1% | 24.7% | 41.7% | 50.9% | 31.1% | 55.3% | 46% |  | 46.3% | 47.4% | 20.8% | 44.8% | 40% | 35.6%
13 | O=C(/C=C/c1cccc2ccccc12)Nc1ncc(Cc2ccccc2)s1 | 12.2% | 14.1% | -17.2% (active) | 9.85% (active) | 1.44% (active) | 30.3% | 10.6% | 15.9% | 44.1% | 43.4% | 20.3% | 32.1% | 32.2% | 31.7% | 20.8% | 22.5% |  | 10.4% | 18%
14 | CCOC(=O)c1ccc2c(c1)[n+](=O)c(C(=O)C1CCCS1)c(C(F)(F)F)n2[O-] (centres undefined) | -72% (active) | -82.4% (active) | -100% (active) | -77.4% (active) | -100% (active) | -75.4% (active) | -96.9% (active) | -80.4% (active) | -93.6% (active) | -87.3% (active) | -77% (active) | -47.3% (active) | -92.4% (active) | -96.5% (active) | -86.9% (active) | -85.4% (active) |  | -44% (active) | -67.3% (active)
15 | O=C1NC(c2ccc(Cl)c(Cl)c2)=C/C1=C\c1ccccc1 | 69% | 87.7% | 63.1% | 80% | 46.1% | 79.2% | 97.3% | 86.7% | 104% | 107% | 70.8% | 71.8% | 29.2% | 100% | 4.37% (active) | 49.3% |  | 45.8% | 53.9%
16 | CC(=O)O[C@H]1CC[C@]2(C)[C@H]3C(=O)C=C4[C@@H]5C[C@](C)(C(=O)N6CCCNCC6)CC[C@]5(C)CC[C@@]4(C)[C@]3(C)CC[C@H]2C1(C)C | -96.5% (active) | -63.5% (active) | 80.1% | 9.77% (active) | -94.5% (active) | 6.04% (active) | 90.2% | 13.7% | -74.5% (active) | 96.2% | 54.8% | -82.1% (active) |  | -14.3% (active) | -100% (active) | -99.3% (active) |  | -31.5% (active) | -23.6% (active)
